This note sets out measurements from PubChem BioAssay (NCATS).

Experiment in all cases: Primary qHTS to identify gynecologic anti-cancer compounds using libraries of approved drugs and bioactive compounds (AID 1345084); further: nearly all actives have a fitted effect of over 55% in size
Background: qHTS replaces the single test concentration by a dilution series.

One test deals with C33A. The following applies: Gynecologic cancer cell panel viability, ATPlite luminescence, 48 h; series mostly up to 57.5 µM. The method, boiled down:
(§1)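 Cytotoxicity screen measuring ATP content by luciferase luminescence. Each compound is applied at five concentrations for 48 h at 37 C with 5% CO2.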
(Cellular ATP, detected with luciferase, serves as a proxy for viable cell number.)

The next test relates to Es-2. Particulars: Gynecologic cancer cell panel viability, ATPlite luminescence, 48 h; series mostly up to 57.5 µM. In a few lines:
as §1

The next test concerns HeLa. Particulars: Gynecologic cancer cell panel viability, ATPlite luminescence, 48 h; series mostly up to 57.5 µM. In a few lines:
as §1

Another test has as its system Hek293T. The following applies: Gynecologic cancer cell panel viability, ATPlite luminescence, 48 h, control line for the selectivity index; series mostly up to 57.5 µM. The method, boiled down: as §1
A further test relates to JEG-3. Particulars: Gynecologic cancer cell panel viability, ATPlite luminescence, 48 h; series mostly up to 57.5 µM. The method, boiled down:
as §1

A further test concerns PA-1. Particulars: Gynecologic cancer cell panel viability, ATPlite luminescence, 48 h; series mostly up to 57.5 µM. In a few lines:
as §1

The next test concerns SKOV3. Particulars: Gynecologic cancer cell panel viability, ATPlite luminescence, 48 h; series mostly up to 57.5 µM. The method, boiled down: as §1
A further test has as its system Tov-21-G. The following applies: Gynecologic cancer cell panel viability, ATPlite luminescence, 48 h; series mostly up to 57.5 µM. In a few lines:
as §1

The next test relates to Tov112D. The following applies: Gynecologic cancer cell panel viability, ATPlite luminescence, 48 h; series mostly up to 57.5 µM. In a few lines:
as §1

The subject of a further test is OV90. The following applies: Gynecologic cancer cell panel viability, ATPlite luminescence, 48 h; series mostly up to 57.5 µM. In a few lines: as §1
The test system of a further test is CAOV3. Particulars: Gynecologic cancer cell panel viability, ATPlite luminescence, 48 h; series mostly up to 57.5 µM. The method, boiled down:
as §1

The next test has as its system CASKI. The following applies: Gynecologic cancer cell panel viability, ATPlite luminescence, 48 h; series mostly up to 57.5 µM. The method, boiled down:
as §1

Results filed as inconclusive are left out. Values without a mark were called inactive. Activity calls are given as the source filed them. The call rests on the fitted dose curve; in most records, active means well fitted cell-killing curve with a large enough effect; inconclusive means small, poorly fitted or top-dose-only effect, or effect the other way; inactive means flat fitted curve, though single readings scatter.
On the % scale 0 is the no-effect control and ±100 the full control effect; potency means the concentration at half of the fitted maximal effect.

Consider `Cc1nc(NC(=O)N2CCC[C@H]2C(N)=O)sc1-c1ccnc(C(C)(C)C(F)(F)F)c1`, for which the Potency entry with C33A, with Es-2, with HeLa, in the test with Hek293T, in the test with JEG-3 and in the test with PA-1 was “inactive” throughout. For the same compound, the Potency result in the test with Tov-21-G and with Tov112D was “inactive” in each case. Further, the Potency in the test with SKOV3 is 12.6 µM (active).
On to `NC(=O)CCCSc1nc(N)nc(-c2c(Cl)cc3c4c(cccc24)COC3)n1`, for which the Potency with C33A was 0.891 µM (active); in the test on OV90, 0.708 µM (active); in the test with PA-1, 0.891 µM (active); in the test with Tov-21-G it was 1 µM (active). Also, the Potency entry in the test with HeLa was “inactive”.
As to `CC1(C(=O)Nc2ccc(F)nc2)CCCN1c1nc(Nc2cc(C3CC3)[nH]n2)c2cccn2n1` (stereo not drawn), the Potency entry in the test with C33A, with Es-2 and in the test with Tov112D was “inactive” throughout. Also, the Potency is 5.01 µM (active) in the test with Hek293T, 3.55 µM (active) in the test on OV90 and 14.1 µM (active) in the test with Tov-21-G.
Regarding `CC(C)n1cnc2c(-c3cnc(N)nc3)nc(N3CCOCC3)nc21`, the Potency entry in the test on C33A and with JEG-3 was “inactive” throughout. Besides, the Potency with Hek293T is 1.12 µM (active); in the test on SKOV3, 1.26 µM (active).
For the compound `CCC(C)C(=O)OC1C(C)C2(O)C(C=C(CO)CC3(O)C(=O)C(C)=CC32)C2C(C)(C)C12OC(=O)C(C)C` (stereo not drawn), the Potency entry in the test on CAOV3, in the test on CASKI, with HeLa, in the test on Hek293T, with JEG-3 and in the test with OV90 was “inactive” each time. The Potency entry with PA-1, in the test on SKOV3, in the test on Tov-21-G and with Tov112D was “inactive” throughout.
Take `O=C(COc1ccc(C(=O)c2ccccc2)cc1)NC1CCN(Cc2ccccc2)CC1`: the Potency result in the test with CAOV3, with CASKI, with Es-2, with HeLa, with JEG-3 and with PA-1 was “inactive” throughout. The Potency entry with Tov-21-G and in the test with Tov112D was “inactive” throughout.
`Cc1nc(C#Cc2ccnc(Cl)c2)c(C)n1-c1ccc(F)cc1`: the Potency entry with CAOV3, in the test with CASKI, in the test on Es-2, in the test with HeLa, in the test with JEG-3 and with OV90 was “inactive” each time. Besides, the Potency result in the test with PA-1, with Tov-21-G and in the test on Tov112D was “inactive” throughout.
As to `Cn1cc(-c2cnn3c(N)c(Br)c(C4CCCNC4)nc23)cn1` (stereo not drawn), the Potency result with CAOV3, in the test on CASKI, with JEG-3, with OV90 and with Tov112D was “inactive” each time. Moreover, the Potency in the test on PA-1 is 14.1 µM (active).
`CCc1c[nH]c2ncnc(N3CC[C@](N)(CNC(=O)c4ccc(F)cc4F)C3)c12`: the Potency entry with CAOV3, in the test with CASKI, in the test on Es-2, in the test on HeLa, with JEG-3 and in the test with Tov112D was “inactive” throughout. The Potency was 1.41 µM (active) with Hek293T and 1 µM (active) with Tov-21-G.
As for `C=C1CC2OC(=O)C(COC)C2C(OC(=O)/C(C)=C\C)CC2(C)OC1=CC2=O` (stereo not drawn), the Potency result in the test on CAOV3, in the test on CASKI, in the test with HeLa, in the test with JEG-3, with OV90 and in the test with SKOV3 was “inactive” throughout. Further, the Potency result in the test with Tov112D is “inactive”.
With `CNC1CN(c2ccc3c(=O)c(C(=O)O)cn(-c4nccs4)c3n2)CC1OC` (stereo not drawn), the activity change, negative = cytotoxicity in the test with CAOV3 was -13% [at 11.6 µM]; in the test with CASKI it was -25.3% [at 11.6 µM]; with HeLa, -22.6% [at 11.6 µM]; in the test on JEG-3 it was -9.7% [at 11.6 µM]; in the test on OV90 it was -6.73% [at 11.6 µM]. For the same compound, the Potency in the test with PA-1 was 1.41 µM (active).
Regarding `Cc1ccc(-c2cn3c4c(sc3n2)CCCC4)cc1`, the Potency is 10 µM (active) in the test on CAOV3; 17.8 µM (active) in the test with CASKI; 11.2 µM (active) in the test on Es-2; 12.6 µM (active) in the test on HeLa; 12.6 µM (active) in the test on Hek293T; 15.8 µM (active) with SKOV3. Also, the Potency in the test on Tov-21-G and in the test on Tov112D was 12.6 µM (active) in each case.
In the case of `O=C(Nc1cccc([N+](=O)[O-])c1)c1cccc(S(=O)(=O)N2CCCCCC2)c1`, the Potency entry with CAOV3, with CASKI, in the test on Es-2, in the test with HeLa, with JEG-3 and in the test on PA-1 was “inactive” throughout. In addition, the Potency entry in the test with Tov-21-G and in the test on Tov112D was “inactive” each time.
For `CC(=O)NC(C)c1cnc(-c2cnc(Oc3ccc(OC(C)C)cc3)s2)s1` (stereo not drawn), the Potency result with CAOV3, in the test with CASKI, in the test with HeLa, in the test on Hek293T, in the test on JEG-3 and in the test on OV90 was “inactive” in each case. Also, the Potency result with PA-1, in the test with Tov-21-G and in the test on Tov112D was “inactive” in each case.
For `CCN(CCNC(=O)Nc1ccccc1Br)c1cccc(C)c1`, the Potency entry in the test on CAOV3, with CASKI, in the test on Es-2, with HeLa, in the test with Hek293T and in the test with OV90 was “inactive” in each case. Moreover, the Potency entry in the test on PA-1, in the test with SKOV3, in the test on Tov-21-G and in the test on Tov112D was “inactive” in each case.
In the case of `CNc1ccc([N+](=O)[O-])c(Nc2ccc3[nH]ncc3c2)n1`, the Potency result with CAOV3, in the test on CASKI, in the test with JEG-3, in the test with OV90 and in the test with SKOV3 was “inactive” each time. In the test with HeLa, the Potency is 25.1 µM (active).
`COc1cc(N2CCC(N3CCN(C)CC3)CC2)ccc1Nc1ncc(Cl)c(Nc2ccccc2P(C)(C)=O)n1`: the Potency was 2.24 µM (active) in the test with CAOV3; 10 µM (active) with CASKI; 6.31 µM (active) in the test on HeLa; 11.2 µM (active) in the test with PA-1; 8.91 µM (active) with SKOV3; 7.08 µM (active) in the test with Tov-21-G. Further, in the test on JEG-3, the Potency result is “inactive”.
For the compound `CC(C)c1cc2c(N3CCN(C4=NCC(C)(C)S4)CC3)ncnc2s1`, the Potency entry with CAOV3, in the test with CASKI, with Es-2, in the test with HeLa, in the test on JEG-3 and with Tov-21-G was “inactive” in each case. For the same compound, the Potency entry with Tov112D is “inactive”.
As to `Cc1c[nH]c2ncnc(N3CCC(CN)(C(=O)Nc4cccc(OC(=O)N(C)C)c4)CC3)c12`, the Potency entry in the test on CAOV3, with CASKI, in the test with Es-2, in the test with HeLa, in the test with JEG-3 and in the test on PA-1 was “inactive” each time. Besides, in the test with Tov112D, the Potency entry is “inactive”. The Potency in the test with OV90 is 11.2 µM (active); with SKOV3, 22.4 µM (active).
Consider `C/C=C(/C)C(=O)OC1CC(C)(C)CC2C3=CCC4C5(C)CCC(O[C@@H]6O[C@H](C(=O)O)[C@@H](O)[C@H](O)[C@H]6O[C@@H]6O[C@H](CO)[C@H](O)[C@H](O[C@@H]7OC[C@H](O)[C@H](O)[C@H]7O[C@@H]7O[C@H](CO)[C@@H](O)[C@H](O)[C@H]7O)[C@H]6O)C(C)(C)C5CCC4(C)C3(C)C(O)C(O)C12CO` (stereo partly drawn), for which the activity change, negative = cytotoxicity is -23.4% [at 6.55 µM] in the test with CAOV3; -3.66% [at 6.55 µM] in the test with CASKI; -27.7% [at 6.55 µM] in the test with Es-2; -5.95% [at 6.55 µM] in the test on HeLa; -6.95% [at 6.55 µM] in the test with JEG-3; -5.71% [at 6.55 µM] in the test on SKOV3.
